From the supplement of paper PMC6555819

System: FXR:RXRa (NR concentration 270 nM, RXRa partner concentration 90 nM)
Experiment: PBM binding z-score (relative to random genomic background probes); higher = stronger binding; sequences stand for … in GC…GCGATTGACAGCGTAGAATGAAGG
How it was run: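 Custom Agilent 4×180K protein-binding microarrays carried double-stranded probes. Their 34-nt variable regions held direct-repeat seeds, single-nucleotide variants, half-site ablations and random human genomic background sequences. Arrays were incubated 1 h with ligand-free nuclear receptor dimers in PBS pH 7.4, 2% milk, 0.02% Triton X-100, 1 mM DTT, 0.2 mg/mL BSA and 0.4 mg/ml salmon testes DNA. Antibodies against each partner (one per run) detected binding, and scanned fluorescence was regression-normalized. Binding z-scores use random background probes as reference.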

Sequence	PBM binding z-score
CCTAGTTGGTCAGCAGGTCACACACCGGATATGA	1.89
AGTCAAAGTTCAGGAGGAGGTAACGTAAAGCACG	4.22
CCAGACAGGTGAGAAGTTAACTCAGCCTCGATTA	-0.198
TCGAGTAGGTTAGTCGGGGCATTAAGCCAACATA	-0.0253
CCTTCTGGGCCACGAAAGGTCATTGATTCAGTGA	4.23
TGTCAAAGTTCAAAGGTAACGTTAGTATCCACAC	7.28
GCGAGTTGGTCAGTAAAAGGTCACACACCGGTCG	3.43
ATATGTAGGTTAAGGGACATTCAGGTTGGTTCGC	0.93
CCTATTAGTTGGCCATAAGGGCAACCGAAGCTCG	0.403
GCTGCTAGGTCAAATGATGGTCAGCTAAAGCTCG	4.42
GCAGACAGGTGAAACGCAGGTCACTCAGGGTGGC	1.55
TCTATTAGTTGATTAGGACAACCGAAACAGCGGA	0.957
ACTATTAGTTGACTCAGGGCAACCGATACGACGC	0.117
ATCTCTACGTAAAGATAGTTCAGTGAATGCAAAT	-0.547
CGTTACGGGTCACGAGGTTATAGCACGACGAGCG	6.83
TTTCAAAGTTCAAAGGTAACGTAAGTATCCACAC	7.1
TCTGGCAGGCCAGAGGGTCACTCAAGAGGTACGG	1.24
TCATATAGGTAAAGGTGTAAGTCGAACGATATGA	0.564
TTATATAGGTAAAGGTGAAAGTCGAACGATATGA	1.14
GATACAGGGTCACGGCCAGAGTACGCGTATTGAT	7.54

Sequence	PBM binding z-score
GCTAGCAGGCAATTTGGGTCACTCAATGACGGGC	0.195
CCTAGCCGGCCAGGGTCACTCAAGCATTTCGCTT	2.27
ACGGACAGGTGAGTGAAGGTAACTCAGCTGGACG	0.715
ATCTCTAGGTAACCAAGTTCAGTGGATGCCGAAC	0.155
CCTAGCAGGCCAATCTGGGGCACTCAAGGCTTGA	-0.393
CGTCCAAGGACAAAGGTCAGTGAAGAGATGACGG	3.18
GATACAGGGTCAAGGCTAGAGTACGCGTATTGAT	6.01
AATACAGGGTCTTCGTAGGCCAGAGTACGCACAG	-0.0491
CCTACTGGGCCAAGGTCATGGATCAGTCAAAGCA	3.04
GGAACGCGGGCAAAGTTGATAGCATCTGTCGACG	-0.48
ACTATTAGTTGAGACGATGGCAACCGATAGGTTG	-0.242
CAGCCTATGTCAGGGCCAGTATAGGAGGAACGTT	-0.392
CCGACTGGGGCTAGGTTACCATAACGCACAGCCA	-0.553
CGAACTAGGTCATTGACAGGACTGTGAATAGTAA	4.46
CGAACGAGGGCCTGAGTTGATAGCAAATGCCGAT	-0.571
GCTAGTAGGCCATTTGGGTCACTCAATGACGGGC	-0.0419
GCTGCTAGGTGAGGTTGGTCAGCTAACGGGTACG	-0.483
ATACCAGGGTGATCGTGAGGTCGTTGATACTAAC	1.34
GCTAGCAGGCCATTTGGGTGACTCAATGACGGGC	-0.535
GCTGCTAGGTCAGGTTGGTCAGCAAACGGGTACG	1.13
